These results are taken from PubChem BioAssay (Tox21).

Unmarked numbers belong to inactive results. Results filed as inconclusive are left out. Active and inactive are the calls of the source. Unless noted, calls come from the whole dose curve; as a rule, active = well fitted curve in the direction sought with a large enough effect in the repeat runs; inconclusive = weak or mixed curves; inactive = no such curve, though single readings can be large; an effect the other way counts as inactive or inconclusive.

The nature of assay [1]: qHTS assay to identify small molecule agonists of the estrogen receptor alpha (ER-alpha) signaling pathway in the presence of an antagonist - cell viability counter screen (AID 1259386). For activity change, negative = cytotoxicity: series mostly up to about 92 µM.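 Note: cells exposed to compounds for 22 h at 37 °C before the viability read; nearly all actives have a fitted effect of over 30% in size.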 Note: potency is the fitted concentration of half-maximal effect. A digest of the protocol:
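Viability counter screen using VM7Luc4E2 (full-length ER-alpha, four ERE-luciferase). The cells were treated with compounds alongside ICI-182,780 10.0nM for 22hr, and live-cell protease fluorescence was quantified with CellTiter-Fluor.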
In general terms: qHTS replaces the single test concentration by a dilution series.

The target of assay [2] is Progesterone receptor (Homo sapiens) (UniProt P06401). Briefly: qHTS assay to identify small molecule antagonists of the progesterone receptor (PR) signaling pathway (AID 1346795; active = well fitted inhibition curve with a large enough effect in the signal ratio in the repeat runs, not every such curve was filed as active; the % refers to the signal ratio; note: potency is the fitted concentration of half-maximal effect). In outline:
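After 6 hr plating at 37C in 2% stripped-serum medium, PR-UAS-bla HEK293T cells got compounds, then 1 nM R5020. Sixteen hours later, LiveBLAzer substrate was applied for 2 hr at room temperature and fluorescence was recorded.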

Assay [3] in a line: qHTS assay to identify small molecule antagonists of the progesterone receptor (PR) signaling pathway - cell viability counter screen (AID 1346798). For activity change, negative = cytotoxicity: series mostly up to about 92 µM. Note: nearly all actives have a fitted effect of over 50% in size. Note: potency is the fitted concentration of half-maximal effect. In outline:
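Viability was determined by ATP-based luminescence (CellTiter-Glo) in PR-UAS-bla HEK293T cells cultured in 2% charcoal-stripped serum and incubated 16 hr with compounds under R5020 stimulation.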

A short description of assay [4]: qHTS assay to identify small molecule agonists of the progesterone receptor (PR) signaling pathway - cell viability counter screen (AID 1346799; calls by dose curve; note: nearly all actives have a fitted effect of over 45% in size; note: potency is the fitted concentration of half-maximal effect). In outline: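 Viability was scored by ATP luminescence (CellTiter-Glo, 30 min, room temperature) in the same wells used for the reporter readout, after 16 hr compound exposure of PR-UAS-bla HEK293T cells.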
The nature of assay [5]: qHTS assay to identify small molecule antagonists of the TGF-beta/Smad signaling pathway - cell viability counter screen (AID 1346824). Note: nearly all actives have a fitted effect of over 50% in size. Note: potency is the fitted concentration of half-maximal effect. A digest of the protocol: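 Cytotoxicity counter-screen run in the same wells as the beta-lactamase Smad reporter read: CellTiter-Glo luminescence after 30 min at room temperature. HEK 293T SBE-bla cells had 5 hr compound exposure at 37 C with TGF-beta1 (0.25 ng/mL stock).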

The nature of assay [6]: qHTS assay to identify small molecule agonists of the TGF-beta/Smad signaling pathway - cell viability counter screen (AID 1346829). For activity change, negative = cytotoxicity: top concentration of the series differs between compounds. Note: nearly all actives have a fitted effect of over 45% in size. Note: potency is the fitted concentration of half-maximal effect. In outline:
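Here the cytotoxicity of library compounds is measured in SBE-bla HEK 293T cells treated for 5 hr, using CellTiter-Glo added to wells already read for the beta-lactamase reporter.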

Assay [7] has as its target Thyrotropin-releasing hormone receptor (Homo sapiens) (UniProt P34981). The assay is described as follows: qHTS assay to identify small molecule agonists of the thyrotropin-releasing hormone receptor (TRHR) signaling pathway (AID 1346891; calls by dose curve; note: potency is the fitted concentration of half-maximal effect;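 for activation: HEK293 cells expressing TRHR with calcium dye readout; series mostly up to about 58 µM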). In outline:
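Kinetic fluorescence (3 min, 1 s intervals) reported intracellular calcium after compound transfer onto TRHR-Hek293 cells pre-loaded with dye for 2 h at 37 °C.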

Assay [8] is described as follows: Human pregnane X receptor (PXR) small molecule agonists, qHTS cell viability counter screen (AID 1346977). Note: nearly all actives have a fitted effect of over 50% in size. Note: potency is the fitted concentration of half-maximal effect. A digest of the protocol:
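HepG2 cells stably carrying the PXR-Luc reporter are cultured with 5% charcoal-stripped FBS and treated with compounds for 24hr. CellTiter-Fluor is added at 23hr and fluorescence is read after 1hr.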

A short description of assay [9]: Caspase-3/7 induction in HepG2 cells by small molecules, qHTS assay (AID 1346978). Note: nearly all actives have a fitted effect of over 15% in size. Note: potency is the fitted concentration of half-maximal effect. In outline: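 Caspase-3/7 induction was measured by Caspase-Glo 3/7 luminescence (30 min, room temperature) after a 17 hr compound exposure of wild-type HepG2 cells seeded at 2,000 per well and pre-incubated 5 hr.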
A short description of assay [10]: Caspase-3/7 induction in CHO-K1 cells by small molecules, qHTS cell viability counter screen (AID 1346979). Note: nearly all actives have a fitted effect of over 35% in size. Note: potency is the fitted concentration of half-maximal effect. In outline:
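Seeding: 1,500 CHO-K1 cells/well. Rest: 5hr, 37C. Treatment: compounds in DMSO, 16hr. Read: CellTiter-Fluor, 1hr, fluorescence.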

Assay [11] can be described thus: Caspase-3/7 induction in CHO-K1 cells by small molecules, qHTS assay (AID 1346980). Note: nearly all actives have a fitted effect of over 15% in size. Note: potency is the fitted concentration of half-maximal effect. A digest of the protocol:
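Luminescent Caspase-Glo 3/7 read (30min, room temperature) quantified apoptosis induction. Cells were wild-type CHO-K1, treated with compound for 17hr at 37 C and 5% CO2.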

Assay [12] can be described thus: Caspase-3/7 induction in HepG2 cells by small molecules, qHTS cell viability counter screen (AID 1346981). For activity change, negative = cytotoxicity: series mostly up to about 92 µM. Note: nearly all actives have a fitted effect of over 30% in size. Note: potency is the fitted concentration of half-maximal effect. A digest of the protocol:
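Viability determined by CellTiter-Fluor fluorescence in HepG2 wells also used for the luminescent Caspase-Glo 3/7 read. Compounds were present for 16 hr at 37 C, 5% CO2 before reagent addition.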

For assay [13], the target named is Nuclear receptor subfamily 1 group I member 2 (Homo sapiens) (UniProt O75469). Briefly: Human pregnane X receptor (PXR) small molecule agonists, qHTS assay (AID 1346982). Note: nearly all actives have a fitted effect of over 35% in size. Note: potency is the fitted concentration of half-maximal effect. A digest of the protocol:
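Compound-induced hPXR transactivation of a CYP3A4 luciferase reporter was scored in HepG2 PXR-Luc cells over 24 hr at 37 C, 5% CO2, by luminescence.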

For assay [14], the target named is Acetylcholinesterase (Homo sapiens) (UniProt P22303). The assay is described as follows: Acetylcholinesterase (AChE) small molecule antagonists: colormetric cell-based qHTS assay (AID 1347395; calls by dose curve; note: nearly all actives have a fitted effect of over 30% in size; note: potency is the fitted concentration of half-maximal effect). In outline: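 Quantitative HTS in attached SH-SY5Y cells: 30 min compound exposure, then 90 min with acetylthiocholine and DTNB at 37 C; colour from thiocholine reports AChE activity.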

Assay [15] addresses Progesterone receptor (Homo sapiens) (UniProt P06401). The assay is described as follows: qHTS assay to identify small molecule agonists of the progesterone receptor (PR) signaling pathway (AID 1346784; calls by dose curve; note: nearly all actives have a fitted effect of over 30% in size; note: potency is the fitted concentration of half-maximal effect). In outline: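 The screen uses PR-UAS-bla HEK 293T cells in charcoal-stripped serum (2%). Compounds are applied for 16 hr at 37C after a 6 hr pre-incubation, and reporter activity is detected with a FRET beta-lactamase substrate after 2 hr at room temperature.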

Assay [16] concerns the target Thyrotropin-releasing hormone receptor (Homo sapiens) (UniProt P34981). Briefly: qHTS assay to identify small molecule antagonists of the thyrotropin-releasing hormone receptor (TRHR) signaling pathway (AID 1346877; active = well fitted inhibition curve with a large enough effect in the repeat runs, not every such curve was filed as active; note: series mostly up to about 51 µM). In outline: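 Following an 18 h incubation at 37 °C and a 2 h calcium dye load, TRHR-HEK293 cells were exposed to compound (5 min, room temperature) and challenged with TRH, 1 nM final.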

Assay [17] can be described thus: qHTS assay to identify small molecule agonists of the TGF-beta/Smad signaling pathway (AID 1346859; active = well fitted activation curve with a large enough effect in the signal ratio in the repeat runs, not every such curve was filed as active; the % refers to the signal ratio; note: series mostly up to about 77 µM). In outline:
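Dual-wavelength fluorescence (460/530 nm emission) quantified beta-lactamase expression under the Smad binding element in HEK 293T cells following 5 hr compound treatment at 37 C.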

In assay [18] the target is Nuclear receptor subfamily 1 group I member 2 (Rattus norvegicus) (UniProt Q9R1A7). Briefly: Rat pregnane X receptor (rPXR) activation by small molecules, qHTS assay (AID 1346983). Note: nearly all actives have a fitted effect of over 20% in size. The following applies: rPXR luciferase reporter cells, One-Glo luminescence, 24 h; max activation: active compounds read high. In outline: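 Luminescent readout (One-Glo luciferase, 30 min room temperature) followed 24 hr compound treatment at 37 C of rPXR cells plated 2,000 per well and preincubated 5hr; qHTS format with compounds delivered in DMSO.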

The target in assay [19] is Nuclear receptor subfamily 1 group I member 2 (Homo sapiens) (UniProt O75469). Briefly: CYP3A4 induction through human pregnane X receptor (PXR) by small molecules, qHTS assay (AID 1346984). Note: nearly all actives have a fitted effect of over 40% in size. A digest of the protocol:
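Readings come from a luciferase reporter: DPX-2 cells, which are HepG2 cotransfected with PXR and a CYP3A4-promoter construct, were exposed to test compounds for 24 h at 37C before One-Glo detection.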

For assay [20] the target is unchanged. Briefly: Human pregnane X receptor (PXR) activation by small molecules, qHTS assay (AID 1346985). Note: nearly all actives have a fitted effect of over 40% in size. In outline:
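DPX-2 cells (HepG2 co-transfected with a PXR response element and a CYP3A4-promoter luciferase construct) were seeded at 2,000 per well, rested 5 hr at 37C, then exposed to DMSO-dissolved compounds for 24 hr. Activation was read as luciferase luminescence.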
% is set by controls: 0 for no effect and ±100 for the full control effect.

Sequence of Nuclear receptor subfamily 1 group I member 2 (Homo sapiens) (O75469 whole entry, looked up): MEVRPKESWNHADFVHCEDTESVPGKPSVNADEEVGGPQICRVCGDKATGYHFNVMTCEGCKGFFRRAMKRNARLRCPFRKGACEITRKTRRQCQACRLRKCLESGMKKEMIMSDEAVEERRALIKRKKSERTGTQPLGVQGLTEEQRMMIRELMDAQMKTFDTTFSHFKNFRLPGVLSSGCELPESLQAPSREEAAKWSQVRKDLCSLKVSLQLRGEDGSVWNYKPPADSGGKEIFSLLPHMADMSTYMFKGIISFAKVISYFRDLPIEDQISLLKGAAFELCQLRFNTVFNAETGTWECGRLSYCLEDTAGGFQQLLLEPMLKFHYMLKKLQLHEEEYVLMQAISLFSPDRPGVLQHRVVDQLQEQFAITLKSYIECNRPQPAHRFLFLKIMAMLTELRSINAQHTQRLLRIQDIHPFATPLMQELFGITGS
Sequence of Acetylcholinesterase (Homo sapiens) (P22303 whole entry, looked up): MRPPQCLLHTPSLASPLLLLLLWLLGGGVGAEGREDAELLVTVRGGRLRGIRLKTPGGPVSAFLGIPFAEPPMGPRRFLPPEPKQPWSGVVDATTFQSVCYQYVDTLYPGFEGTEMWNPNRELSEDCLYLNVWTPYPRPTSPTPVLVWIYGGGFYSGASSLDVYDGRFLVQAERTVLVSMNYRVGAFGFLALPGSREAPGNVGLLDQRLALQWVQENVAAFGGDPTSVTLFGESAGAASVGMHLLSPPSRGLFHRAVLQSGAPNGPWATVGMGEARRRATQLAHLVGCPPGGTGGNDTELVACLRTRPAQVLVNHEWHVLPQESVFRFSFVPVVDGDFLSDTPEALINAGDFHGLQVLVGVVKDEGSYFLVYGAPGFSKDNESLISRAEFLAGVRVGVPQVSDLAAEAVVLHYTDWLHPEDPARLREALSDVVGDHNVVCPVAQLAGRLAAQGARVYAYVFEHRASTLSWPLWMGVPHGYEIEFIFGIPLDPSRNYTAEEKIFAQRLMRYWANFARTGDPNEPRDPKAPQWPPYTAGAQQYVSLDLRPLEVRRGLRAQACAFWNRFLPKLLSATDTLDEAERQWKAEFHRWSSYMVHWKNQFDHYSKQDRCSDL
Sequence of Thyrotropin-releasing hormone receptor (Homo sapiens) (P34981 whole entry, looked up): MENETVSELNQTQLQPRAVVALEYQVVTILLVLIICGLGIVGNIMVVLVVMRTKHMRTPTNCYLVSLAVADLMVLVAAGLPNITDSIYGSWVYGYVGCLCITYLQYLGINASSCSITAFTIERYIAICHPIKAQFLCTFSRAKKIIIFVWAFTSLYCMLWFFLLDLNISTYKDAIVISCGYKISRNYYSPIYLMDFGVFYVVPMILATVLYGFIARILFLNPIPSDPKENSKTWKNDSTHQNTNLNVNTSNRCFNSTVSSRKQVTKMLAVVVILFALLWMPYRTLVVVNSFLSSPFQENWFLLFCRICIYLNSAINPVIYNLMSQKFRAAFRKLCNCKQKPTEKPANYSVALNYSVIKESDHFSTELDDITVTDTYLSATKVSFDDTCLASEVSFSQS
Sequence of Progesterone receptor (Homo sapiens) (P06401 whole entry, looked up): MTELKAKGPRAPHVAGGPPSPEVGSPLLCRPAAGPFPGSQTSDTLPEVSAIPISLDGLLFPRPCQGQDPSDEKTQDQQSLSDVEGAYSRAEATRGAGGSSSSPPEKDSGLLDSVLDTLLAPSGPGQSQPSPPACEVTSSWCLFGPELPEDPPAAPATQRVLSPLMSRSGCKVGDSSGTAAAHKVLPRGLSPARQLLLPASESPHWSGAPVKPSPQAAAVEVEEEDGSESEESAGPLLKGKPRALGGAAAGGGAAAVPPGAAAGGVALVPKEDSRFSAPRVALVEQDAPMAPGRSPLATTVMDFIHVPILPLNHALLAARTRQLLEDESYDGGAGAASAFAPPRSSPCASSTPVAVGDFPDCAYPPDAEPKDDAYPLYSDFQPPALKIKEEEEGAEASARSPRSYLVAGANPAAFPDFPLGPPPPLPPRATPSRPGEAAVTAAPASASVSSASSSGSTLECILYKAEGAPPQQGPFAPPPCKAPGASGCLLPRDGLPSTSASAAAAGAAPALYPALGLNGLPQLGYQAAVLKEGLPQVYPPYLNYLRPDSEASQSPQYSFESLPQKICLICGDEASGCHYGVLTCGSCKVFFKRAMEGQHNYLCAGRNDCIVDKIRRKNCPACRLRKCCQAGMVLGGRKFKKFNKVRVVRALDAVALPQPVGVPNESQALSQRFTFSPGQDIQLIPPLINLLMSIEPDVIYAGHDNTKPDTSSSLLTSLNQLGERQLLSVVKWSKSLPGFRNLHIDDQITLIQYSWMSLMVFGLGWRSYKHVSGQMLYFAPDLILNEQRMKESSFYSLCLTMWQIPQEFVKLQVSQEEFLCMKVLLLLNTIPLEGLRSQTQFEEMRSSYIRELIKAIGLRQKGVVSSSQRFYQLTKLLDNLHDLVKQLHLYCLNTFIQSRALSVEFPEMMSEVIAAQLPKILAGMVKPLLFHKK
Sequence of Nuclear receptor subfamily 1 group I member 2 (Rattus norvegicus) (Q9R1A7 whole entry, looked up): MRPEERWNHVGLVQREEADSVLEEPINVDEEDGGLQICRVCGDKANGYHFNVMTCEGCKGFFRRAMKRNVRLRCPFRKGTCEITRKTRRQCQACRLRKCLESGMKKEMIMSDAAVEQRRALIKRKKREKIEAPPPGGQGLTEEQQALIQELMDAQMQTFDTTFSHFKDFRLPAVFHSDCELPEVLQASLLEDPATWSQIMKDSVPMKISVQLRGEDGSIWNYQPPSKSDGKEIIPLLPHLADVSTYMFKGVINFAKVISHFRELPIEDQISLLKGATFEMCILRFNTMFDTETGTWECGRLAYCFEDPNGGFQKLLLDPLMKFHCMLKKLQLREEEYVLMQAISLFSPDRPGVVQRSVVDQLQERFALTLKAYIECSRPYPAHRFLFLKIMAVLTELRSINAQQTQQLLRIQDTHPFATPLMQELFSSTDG

Turning to `C=C(C)C(=O)[O][Sn]([CH2]CCC)([CH2]CCC)[CH2]CCC`, the Potency was 8.63 µM (active) in [1]; 1.09 µM (active) in [2]; 3.44 µM (active) in assay [3]; 2.17 µM (active) in [4]; 1.38 µM (active) in assay [5]; 1.1 µM (active) in assay [6]. The Potency in [7] is 11 µM (active); in [8] it was 0.306 µM (active); in [9], 2.17 µM (active); in assay [10] it was 0.306 µM (active); in assay [11], 0.433 µM (active); in assay [12] it was 2.43 µM (active). In addition, in assay [13], the Potency was 0.193 µM (active). Further, in assay [14], the Potency entry was “inactive”.
For `Cc1c([N+](=O)[O-])cc2c(c1[N+](=O)[O-])C(C)(C)CC2(C)C`, the Potency entry in [1], in assay [15], in assay [3], in [4], in assay [6] and in assay [16] was “inactive” in each case. Further, the Potency entry in assay [7], in assay [8], in assay [9], in [11], in [12] and in assay [14] was “inactive” throughout. The Potency in [13] was 54.5 µM (active).
Regarding `COc1cnc(OC)n2nc(NS(=O)(=O)c3c(OCC(F)F)cccc3C(F)(F)F)nc12`, the Potency result in assay [1], in assay [2], in assay [3], in assay [4], in assay [5] and in assay [6] was “inactive” each time. For the same compound, the Potency result in assay [16], in assay [7], in assay [8], in [9], in assay [10] and in assay [11] was “inactive” throughout. Moreover, the Potency entry in assay [12], in assay [13] and in [14] was “inactive” throughout. Further, in [17], the outcome was inactive.
With `CCN(CC)Cc1nccn1-c1ccc([N+](=O)[O-])cc1C(=O)c1ccccc1Cl`, the Potency entry in assay [1], in assay [15], in assay [4], in assay [5], in assay [6] and in assay [7] was “inactive” in each case. In addition, the Potency result in assay [9], in assay [10], in assay [11] and in assay [14] was “inactive” throughout. For the same compound, the outcome in assay [17] was inactive. The Potency in [13] was 10.6 µM (active).
As to `CCOC(=O)CCN(SN(C)C(=O)Oc1cccc2c1OC(C)(C)C2)C(C)C`, the Potency entry in assay [1], in assay [2], in [3], in assay [4], in assay [5] and in assay [8] was “inactive” throughout. Besides, the Potency result in assay [9], in assay [11] and in [12] was “inactive” each time. Moreover, the call in assay [17] was inactive. Further, the Potency in [14] is 0.252 µM (active).
Consider `Clc1c(Cl)c(Cl)c(Cl)c(Cl)c1Cl`, for which the activity change, negative = cytotoxicity in assay [1] is 1.86% [at 8.39 µM]; in assay [3] it was -0.673% [at 8.39 µM]; in [4] it was 14.7% [at 8.39 µM]; in assay [6], 6.4% [at 6.97 µM]; in [8] it was 0.664% [at 8.39 µM]; in [12], -1.11% [at 8.39 µM]. Besides, in assay [2], the activity change, negative = inhibition is -1.77% [at 8.39 µM]. In addition, in [5], the viability change, negative = cytotoxic is 1.21% [at 6.97 µM]. In addition, the activation in [17] was -0.619% [at 6.97 µM]; in assay [7], -0.641% [at 5.23 µM]; in assay [13], -14.4% [at 8.39 µM]. Besides, the values for the activity, negative = inhibition in assay [16] and in assay [14] were 0.118% [at 4.65 µM] and -1.38% [at 10.5 µM], respectively. Further, in assay [9], the caspase activation is -1.49% [at 8.39 µM]. Moreover, in assay [11], the caspase-3/7 activation was 0.528% [at 8.39 µM].
Consider `CCCCC(CC)COC(=O)c1ccccc1C(=O)OCC(CC)CCCC` (stereo not drawn), for which the Potency result in assay [1], in assay [5], in [6], in assay [7], in [8] and in [9] was “inactive” each time. The Potency result in assay [10], in assay [11], in assay [12] and in assay [14] was “inactive” in each case. For the same compound, the Potency is 43.3 µM (active) in assay [15] and 6.86 µM (active) in [13].
`CC(C)c1c(CN(C)C(C)Cc2ccccc2)n(C)n(-c2ccccc2)c1=O` (stereo not drawn): the Potency entry in assay [1], in [15], in assay [5], in assay [6], in [16] and in [7] was “inactive” throughout. The Potency entry in assay [8], in assay [9], in [10], in assay [11] and in assay [12] was “inactive” each time. In [18], the max activation was 8.57%.
For `CC(Cc1ccc(O)cc1)NCC(O)c1cc(O)cc(O)c1` (stereo not drawn), the Potency result in [1], in [2], in assay [3], in [4], in assay [5] and in assay [6] was “inactive” in each case. Further, the Potency entry in [16], in assay [7], in assay [8], in assay [9], in [10] and in assay [11] was “inactive” throughout. For the same compound, the Potency entry in assay [12], in assay [13], in assay [19] and in [20] was “inactive” each time. In addition, the compound was called inactive in assay [17]. The max activation in [18] was -1.7%.
